Five molecules from PubChem BioAssay can be followed below.

Calls of active or inactive are those of the source. Unless noted, the rule behind the calls is not given here.

Assay [1] deals with Wnt5a (protein binding on small-molecule microarray). The assay can be described thus: small molecules binding Wnt5a protein – biophysical, small-molecule microarray, 635/667 nm fluorescence, primary screen (AID 1142).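 Note: fluorescence read at 667 nm with signal to noise per printed feature.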 To be noted: 635 nm fluorescence, higher = more signal.
Assay [2] in a line: ATP-based viability of Huh7 replicon cells – cell-based, CellTiter-Glo luminescence, basal, 48 h, cytotoxicity control for HCV replication inhibitor project, primary screen (AID 1143).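 Note: Huh7 hepatoma cells carrying a hepatitis C replication reporter with no stimulus; test concentration not given here.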 To be noted: higher = more signal, called active from +8 up or from −8 down.
Assay [3] can be described thus: Pseudomonas biofilm growth suppression – PAO1 strain, BacTiter-Glo luminescence, LB-PBS, primary screen (AID 1144). To be noted: P. aeruginosa PAO1 biofilm, 12 h, higher = more signal.
Assay [4] can be described thus: basal CRE-LacZ reporter activity in PC12 – cell-based, unstimulated, primary screen (AID 1145). To be noted: no forskolin, luminescence, 4.5 h, higher = more signal, called active from +8 up or from −8 down.
A short description of assay [5]: forskolin-driven CRE-LacZ activity in PC12 – cell-based, CRE-LacZ reporter, forskolin-stimulated, primary screen (AID 1146).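 Note: PC12 cells with 6xCRE LacZ reporter stimulated by forskolin 10 µM; beta-galactosidase reporter signal reflecting CREB driven transcription.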 Conditions: luminescence, 4.5 h, higher = more signal, called active from +8 up or from −8 down.
The target in assay [6] is Streptavidin (Streptomyces avidinii) (UniProt P22629). Put plainly: compounds binding control protein streptavidin – biophysical, small-molecule microarray, 635/667 nm fluorescence, artefact control for SMM compound annotation, primary screen (AID 1147).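 Note: signal reflects streptavidin binding to arrayed compounds as a control protein.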 Conditions: higher = more signal.
Assay [7] in a line: probe aInhba binding on compound microarray – biochemical, small-molecule microarray, 635/667 nm fluorescence, primary screen (AID 1148).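 Note: score merges 667nm spot fluorescence with signal-to-noise for antibody binding to printed compounds.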 To be noted: higher = more signal.
The target of assay [8] is Torsin-1A (Homo sapiens) (UniProt O14656). The assay can be described thus: TOR1A wild-type binding on microarray – cell lysate, small-molecule microarray, lysate, 635/667 nm, primary screen (AID 1149). To be noted: COS7 hTOR1A-WT lysate, 635 nm fluorescence, higher = more signal.
Assay [9] shares this target. The assay can be described thus: torsin A mutant lysate binding on microarrays – cell lysate, small-molecule microarray, COS7 lysate, 635/667 nm fluorescence, primary screen (AID 1150).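 Note: score pools 667 nm emission and signal to noise measuring lysate protein binding.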 To be noted: COS7 hTOR1A mutant lysate, 635 nm fluorescence, higher = more signal.
Assay [10] deals with Sonic hedgehog protein (Shh). The assay can be described thus: Sonic hedgehog microarray binding compounds – biochemical, small-molecule microarray, 635/667 nm fluorescence, primary screen (AID 1151).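 Note: Shh protein binding to compounds spotted on small-molecule microarray slides; score combines spot fluorescence intensity with signal-to-noise across triplicate slides.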 To be noted: 635 nm fluorescence, higher = more signal.
A short description of assay [11]: optical density shifts of acrAB sulA E. coli – strain DRC41, OD650, 48 h, E. coli filamentation inducer project, primary screen (AID 1152).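 Note: E. coli MC1000 strain DRC41 lacking acrAB efflux pump and sulA.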 Conditions: higher = more signal, called active from +8 up or from −8 down.
Assay [12] in a line: probe aLefty1 binding on compound microarray – biochemical, small-molecule microarray, 635/667 nm fluorescence, primary screen (AID 1153).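 Note: score merges spot fluorescence with signal-to-noise ratio from the scanned slide images.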 Conditions: higher = more signal.
Assay [13] in a line: plasmodial surface anion channel blockers, osmotic lysis – cell-based, P. falciparum Indochina, OD700, 1 h, primary screen (AID 1154). Conditions: P. falciparum Indochina infected RBC osmotic lysis, higher = more signal, called active from +8 up or from −8 down.
Assay [14] is described as follows: plasmodial surface anion channel blockers, osmotic lysis – cell-based, P. falciparum Indochina, OD700, 2 h, primary screen (AID 1155).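 Note: lysis reports solute entry through the parasite surface anion channel PSAC.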 Conditions: P. falciparum Indochina infected erythrocytes, higher = more signal, called active from +8 up or from −8 down.
Assay [15] can be described thus: changes in parasitized red cell lysis, either direction – P. falciparum Indochina, OD700, 3 h, PSAC antagonist project, primary screen (AID 1156). To be noted: P. falciparum-infected erythrocytes, osmotic lysis, higher = more signal, called active from +8 up or from −8 down.
Assay [16] is described as follows: plasmodial surface anion channel blockers, osmotic lysis – cell-based, P. falciparum Indochina, OD700, 18 h, primary screen (AID 1157). To be noted: P. falciparum Indochina infected erythrocytes, osmotic lysis OD700, 18 h; higher = more signal, called active from +8 up or from −8 down.
Assay [17] in a line: S6 kinase pathway phospho-S6 level changes – cell-based, A549, cytoblot, luminescence, serum-stimulated, primary screen (AID 1158).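 Note: serum-stimulated A549 lung adenocarcinoma cells; signal is phosphorylated S6 detected by cytoblot immunostaining with HRP secondary.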 Conditions: 5 h, higher = more signal.
In assay [18] the target is NADPH oxidase 2 (Homo sapiens) (UniProt P04839). Put plainly: compounds shifting NOX2 Amplex Red fluorescence – cell-based, HEK293-NOX2, PMA-stimulated, NOX inhibitor project, primary screen (AID 1159). Note: test concentration not given here. Conditions: 45 min, higher = more signal, called active from +8 up or from −8 down.
For assay [19], the target named is NADPH oxidase 4 (Homo sapiens) (UniProt Q9NPH5). The assay can be described thus: compounds shifting NOX4 Amplex Red fluorescence – cell-based, HEK293-NOX4, tetracycline-induced, NOX inhibitor project, primary screen (AID 1160). Conditions: HEK293-NOX4, Amplex Red H2O2 fluorescence, 45 min; higher = more signal, called active from +8 up or from −8 down.
Assay [20] has as its target NADPH oxidase 5 (Homo sapiens) (UniProt Q96PH1). Put plainly: compounds shifting NOX5 Amplex Red fluorescence – cell-based, HEK293-NOX5, NOX inhibitor project, primary screen (AID 1161). To be noted: HEK293-NOX5, ionomycin, 45 min, higher = more signal.

Sequence of NADPH oxidase 5 (Homo sapiens) (Q96PH1 whole entry, looked up): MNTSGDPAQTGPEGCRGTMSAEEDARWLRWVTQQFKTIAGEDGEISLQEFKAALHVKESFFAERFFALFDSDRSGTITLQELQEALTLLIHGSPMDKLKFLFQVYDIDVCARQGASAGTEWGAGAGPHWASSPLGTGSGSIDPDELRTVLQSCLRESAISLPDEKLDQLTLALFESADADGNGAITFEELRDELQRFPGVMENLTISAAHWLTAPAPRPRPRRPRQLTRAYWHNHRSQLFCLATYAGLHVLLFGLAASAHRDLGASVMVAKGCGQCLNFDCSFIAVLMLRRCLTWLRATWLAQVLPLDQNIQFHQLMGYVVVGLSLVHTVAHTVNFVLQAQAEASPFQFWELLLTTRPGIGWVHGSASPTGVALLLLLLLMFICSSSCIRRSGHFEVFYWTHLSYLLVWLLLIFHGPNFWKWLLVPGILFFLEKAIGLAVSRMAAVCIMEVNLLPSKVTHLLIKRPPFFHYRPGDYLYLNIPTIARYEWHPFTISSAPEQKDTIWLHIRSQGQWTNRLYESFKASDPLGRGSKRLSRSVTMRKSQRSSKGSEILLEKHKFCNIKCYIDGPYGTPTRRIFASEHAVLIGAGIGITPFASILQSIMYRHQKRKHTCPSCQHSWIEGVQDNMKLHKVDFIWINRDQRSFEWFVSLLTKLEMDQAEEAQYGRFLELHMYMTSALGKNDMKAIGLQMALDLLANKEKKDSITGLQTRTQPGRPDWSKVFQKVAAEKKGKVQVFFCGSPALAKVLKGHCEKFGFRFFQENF
Sequence of Streptavidin (Streptomyces avidinii) (P22629 whole entry, looked up): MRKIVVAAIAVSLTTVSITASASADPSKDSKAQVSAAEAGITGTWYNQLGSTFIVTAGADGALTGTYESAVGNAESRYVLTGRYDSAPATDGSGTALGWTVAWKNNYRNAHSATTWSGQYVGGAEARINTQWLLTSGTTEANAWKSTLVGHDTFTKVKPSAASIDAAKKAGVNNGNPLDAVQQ
Sequence of NADPH oxidase 2 (Homo sapiens) (P04839 whole entry, looked up): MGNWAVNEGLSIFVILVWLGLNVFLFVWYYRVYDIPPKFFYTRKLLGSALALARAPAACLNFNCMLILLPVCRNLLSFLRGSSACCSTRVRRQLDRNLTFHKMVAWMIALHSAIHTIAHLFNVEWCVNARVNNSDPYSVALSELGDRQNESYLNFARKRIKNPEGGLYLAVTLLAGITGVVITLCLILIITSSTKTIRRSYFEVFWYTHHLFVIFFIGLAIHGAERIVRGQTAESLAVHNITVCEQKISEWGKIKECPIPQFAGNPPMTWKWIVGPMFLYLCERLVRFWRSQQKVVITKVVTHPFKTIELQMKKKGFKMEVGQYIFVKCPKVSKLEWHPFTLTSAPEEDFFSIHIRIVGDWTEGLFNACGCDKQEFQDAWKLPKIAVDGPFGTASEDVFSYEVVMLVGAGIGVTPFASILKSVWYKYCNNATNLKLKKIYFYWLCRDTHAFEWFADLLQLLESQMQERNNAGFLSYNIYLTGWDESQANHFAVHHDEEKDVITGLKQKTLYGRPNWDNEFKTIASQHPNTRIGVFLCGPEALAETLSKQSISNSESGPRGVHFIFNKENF
Sequence of NADPH oxidase 4 (Homo sapiens) (Q9NPH5 whole entry, looked up): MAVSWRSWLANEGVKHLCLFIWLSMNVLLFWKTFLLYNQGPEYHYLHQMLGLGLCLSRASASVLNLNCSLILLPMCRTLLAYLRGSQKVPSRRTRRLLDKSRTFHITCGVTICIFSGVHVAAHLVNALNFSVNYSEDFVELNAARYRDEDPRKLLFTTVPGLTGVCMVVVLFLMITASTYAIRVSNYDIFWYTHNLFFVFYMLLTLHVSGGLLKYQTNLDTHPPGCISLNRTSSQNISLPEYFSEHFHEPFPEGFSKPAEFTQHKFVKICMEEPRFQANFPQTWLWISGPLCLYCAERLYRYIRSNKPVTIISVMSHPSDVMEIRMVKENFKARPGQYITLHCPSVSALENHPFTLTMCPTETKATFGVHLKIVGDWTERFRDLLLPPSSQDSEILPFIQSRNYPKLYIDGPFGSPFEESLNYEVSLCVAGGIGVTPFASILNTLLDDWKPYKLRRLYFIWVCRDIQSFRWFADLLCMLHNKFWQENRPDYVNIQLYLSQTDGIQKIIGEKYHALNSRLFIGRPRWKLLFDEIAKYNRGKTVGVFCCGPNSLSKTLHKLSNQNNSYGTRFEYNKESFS
Sequence of Torsin-1A (Homo sapiens) (O14656 whole entry, looked up): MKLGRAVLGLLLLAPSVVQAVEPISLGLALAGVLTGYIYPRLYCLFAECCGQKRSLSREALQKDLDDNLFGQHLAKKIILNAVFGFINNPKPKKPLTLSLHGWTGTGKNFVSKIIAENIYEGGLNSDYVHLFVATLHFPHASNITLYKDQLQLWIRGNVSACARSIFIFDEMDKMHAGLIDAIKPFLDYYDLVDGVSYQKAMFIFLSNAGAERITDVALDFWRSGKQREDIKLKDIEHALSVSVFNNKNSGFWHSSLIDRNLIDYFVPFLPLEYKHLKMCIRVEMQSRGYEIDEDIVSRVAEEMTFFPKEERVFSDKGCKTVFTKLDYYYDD

On to `CC(C)C(O)C1C=CC2C(=O)N(c3ccccc3)C(=O)C2N1Nc1ccc([N+](=O)[O-])cc1` (stereo not given), for which the composite z-score was 0.774 in assay [1]; 0.122 in [6]; 0.726 in assay [7]; 0.0373 in assay [8]; 0.142 in assay [9]; -0.688 in assay [10]. Besides, the composite z-score in assay [12] amounted to 0.0045. The z-score is -0.208 (inactive) in assay [2]; 0.21 (inactive) in assay [3]; -0.368 (inactive) in [4]; -0.343 (inactive) in [5]; -0.467 (inactive) in [11]; 11 (active) in assay [13]. Moreover, the z-score is 1.48 (inactive) in assay [14]; 0.928 (inactive) in [15]; 0.779 (inactive) in assay [16]; -0.326 in [17]; -0.59 (inactive) in assay [18]; -1.82 (inactive) in assay [19]. In assay [20], the z-score is -1.23.

Take `C=CCC(OC(C)=O)[C@@H]1[C@@H](N(Cc2ccc(-c3ccccc3)cc2)C(=O)c2cccc3ccccc23)c2cc(OCCCO)ccc2N1C(=O)c1ccc(-c2ccccc2)cc1` (stereo not given in full): the composite z-score was 0.0826 in assay [1]; 0.232 in [6]; 0.0979 in assay [7]; -0.0396 in assay [8]; 0.499 in assay [9]; 0.362 in [10]. In assay [12], this molecule returned a composite z-score of 0.46. Besides, the z-score in assay [2] is -1.6 (inactive); in [3], -0.915 (inactive); in assay [4], 0.6 (inactive); in [5], -0.531 (inactive); in assay [11] it was 0.82 (inactive); in assay [13], 0.353 (inactive). For the same molecule, the z-score was 1.06 (inactive) in assay [14]; -0.291 (inactive) in assay [15]; 0.358 (inactive) in [16]; 0.121 in [17]; 0.299 (inactive) in assay [18]; -0.394 (inactive) in [19]. Further, the z-score in assay [20] is -4.31.

For `CCOC(=O)C[C@H]1[C@H](OC(=O)c2ccc(C(=O)c3ccccc3)cc2)[C@@H](NC(=O)c2ccccc2)c2cc(OCCCO)ccc2N1C(=O)Cc1ccc(OC)cc1`, the composite z-score is 0.285 in [1]; 0.101 in [6]; -0.0413 in [7]; -0.0962 in assay [8]; 0.322 in assay [9]; -0.0887 in [10]. In addition, the composite z-score in assay [12] is -0.185. The z-score was 0.0963 (inactive) in [2]; -0.0343 (inactive) in [3]; 2.75 (inactive) in [4]; 0.0836 (inactive) in assay [5]; -0.126 (inactive) in [11]; 3.37 (inactive) in [13]. The z-score in [14] was 0.656 (inactive); in assay [15] it was -0.391 (inactive); in assay [16], 0.259 (inactive); in [17], -0.0114; in assay [18], 0.924 (inactive); in assay [19], 0.983 (inactive). Besides, the z-score in assay [20] was found to be 1.45.

For the molecule `COCCCNC(=O)[C@]1(CCC(=O)OC(C)(C)C)N=C(c2ccc(OCCCO)cc2)O[C@@H]1c1ccccc1CN=[N+]=[N-]`, the composite z-score in assay [1] turned out to be 0.297; in assay [6], 1.24; in assay [7], 0.287; in [8], 1.64; in [9] it was 1.58; in assay [10] it was 0.233. The composite z-score in assay [12] was 1.06. Besides, the z-score in assay [2] is 0.107 (inactive); in assay [3], -0.514 (inactive); in [4], -0.459 (inactive); in assay [5], -1.18 (inactive); in assay [11] it was -0.458 (inactive); in assay [13] it was 26.3 (active). For the same molecule, the z-score in assay [14] is 7.34 (inactive); in assay [15], 0.785 (inactive); in [16], 1.13 (inactive); in assay [17] it was -0.0406; in assay [18], -0.974 (inactive); in [19] it was 0.289 (inactive). Further, the z-score in [20] is -0.307.

As to `CCOC(=O)C[C@H]1[C@H](OC(=O)c2ccccc2-c2ccccc2)[C@@H](NC(=O)CC(C)C)c2cc(OCCCO)ccc2N1C(=O)Cc1ccc(OC)cc1`, the composite z-score is -0.0051 in [1]; 0.0802 in [6]; -0.179 in [7]; 0.0776 in assay [8]; 0.199 in [9]; 0.222 in assay [10]. The same molecule returned a composite z-score in assay [12] of -0.0094. In addition, the z-score in assay [2] was -0.386 (inactive); in assay [3] it was 0.393 (inactive); in assay [4], 6.91 (inactive); in [5], 0.0967 (inactive); in [11], -0.892 (inactive); in [13], 2.71 (inactive). For the same molecule, the z-score in [14] is 0.317 (inactive); in [15] it was 0.587 (inactive); in [16] it was 0.207 (inactive); in assay [17], 0.633; in assay [18], -0.234 (inactive); in assay [19], 1.21 (inactive). Moreover, in assay [20], the z-score is -0.33.
